Most compounds without a hit are left out; they make up all but 2.1% or so of the library.
TDP43 rescue – qHTS of TDP-43 Inhibitors | TDP-43 expressing yeast growth rescue, BacTiter-Glo, 24 h | Potency, µM (titrated, usually from 46.1 µM), most hits filed as activators | hit rate 1.8% among 410,000; also: nearly all actives have a fitted effect of over 50% in size
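Luminescence from BacTiter-Glo reports growth of TDP-43-expressing yeast after 24 hr at 30 deg C with compound. Cells were raffinose-pregrown to mid-log, then seeded in galactose medium at OD600=0.02.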
aSyn rescue – qHTS of alpha-syn Inhibitors; Yeast expressing alpha-synuclein, growth rescue, BacTiter-Glo, 24 h; hit rate 0.14% among 370,000; Potency, µM (top dose mostly 46.1 µM), most hits filed as activators; also: nearly all actives have a fitted effect of over 65% in size
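Readout is rescue of growth in alpha-synuclein-expressing yeast, so inhibitors of toxicity appear as activators. Growth after 24 hr at 30 deg C in galactose medium is quantified by luminescence.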
FUS yeast rescue – qHTS for Suppressors of FUS Proteinopathy: Primary screen using FUS-linked yeast assay; hit rate 0.24% among 390,000; S. cerevisiae FUS-expressing, growth rescue, OD600, 24 h; AID 1347120, 2019; Potency, µM (doses to about 76.6 µM), hits mostly activators; also: nearly all actives have a fitted effect of over 55% in size
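Read-out: OD at 600 nm after 24hr at 30C, reporting rescue of FUS-induced yeast toxicity. Cells at OD 0.005 in galactose (2%) minimal medium; compounds tested in a dilution series; CP55940 titration from 92uM final as control.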
Abeta rescue – qHTS for compounds that reverse cellular toxicity of Amyloid beta (A-beta) peptide in yeast: Primary Screen. yeast expressing A-beta42, growth rescue, OD600, 48 h; response scale: 0% DMSO, 100% iron-clioquinol control. Potency, µM (titrated, usually from 46.1 µM), usual class: activators. hit rate 0.063% among 410,000; also: nearly all actives have a fitted effect of over 55% in size
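Growth rescue measured by 600 nm absorbance after 48 h yeast culture at 30 C with compound. Values normalized between DMSO and an equimolar ferric chloride plus clioquinol control.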
Numbers stand for hits; – = inactive; ? = inconclusive; · = not tested or not shown; [ ] = remark or other dose. Calls follow the shape of the dose curve; as a rule, active = well fitted curve in the direction sought with a large enough effect; inconclusive = small, poorly fitted or top-dose-only effect, or another doubt; inactive = no such curve, though single readings can be large; an effect the other way counts as inactive or inconclusive.

SMILES	TDP43 rescue	aSyn rescue	FUS yeast rescue	Abeta rescue
NC(=S)Nc1cc2ccccc2c2ccccc12	22.4µM	–	–	–
Cc1ccc(NC(=O)c2cnn3c(C(F)F)cc(-c4ccccc4)nc23)c(C)c1	?	·	–	–
CCS(=O)(=O)c1nc(S(=O)(=O)c2ccc(C)cc2)c(NCc2ccccc2Cl)s1	–	·	?	–
Cc1ccc(CN(C(=O)COc2c(C)cccc2C)C2CCS(=O)(=O)C2)o1 (configuration not stated)	–	·	–	–
Cc1ccc(C)c2c1[nH]c1ccccc12	14µM	–	–	–
C[C@H](c1ccccc1)N1C[C@@H](COCc2ccccc2)Oc2cc(N3CC[C@@H](O)C3)ccc2S1(=O)=O	28.2µM	–	–	–
C=CCn1c(SCC(=O)c2ccc(F)cc2)nnc1-c1ccc(F)cc1	·	·	–	·
O=C(COc1ccccc1)Nc1nc(-c2cccnc2)cs1	10µM	–	?	–
CCN1CCOC(=O)C1CC(=O)Nc1ccc(Br)cc1 (configuration not stated)	?	·	–	–
C=CCOn1c(C)c(C(C)=O)c2c3no[n+]([O-])c3ccc21	7.08µM	–	–	–
O=C(NCCc1c[nH]c2ccccc12)OCc1cn(Cc2c(F)cccc2F)nn1	·	·	–	·
C[C@]12c3[nH]c4ccc(Cl)cc4c3CCN1C(=O)[C@@H](CC(=O)NCc1cccc(C(F)(F)F)c1)C[C@@H]2C(=O)N1CCOCC1	–	–	?	–
O=c1nc2c(O)cccn2c2c1c(=O)[nH]c1ccccc12	–	–	–	–
COc1ccc(C2Nc3ccccc3C(=O)N2Cc2ccco2)cc1COc1ccc(NC(C)=O)cc1 (configuration not stated)	–	–	–	–
CC(C)CC1C(=O)N(Cc2cn(CCC3OCCCO3)nn2)CCS(=O)(=O)N1Cc1ccc(-c2ccccc2)cc1 (configuration not stated)	–	–	?	–
Cc1cccc(NC(=O)c2cccc3c2-c2ccccc2C3=O)c1C	·	·	–	·
O=C(NC(c1cccnc1)C(F)(F)F)c1cc(COc2ccc3c(c2)CCCC3)on1 (configuration not stated)	20µM	–	–	–
OCc1ccccc1-c1ccc2nncn2c1	35µM	?	–	–
COC(=O)c1cn(CCOc2ccccc2F)c2ccccc12	11.2µM	–	–	?
Cc1cccc(CS(=O)(=O)Cc2ccc(C(=O)NCc3ccc(Cl)cc3)o2)c1	–	·	–	–
CCN1CCCC1CN(Cc1cc2ccc(C)c(C)c2[nH]c1=O)C(=O)Nc1ccccc1OC (configuration not stated)	–	–	10µM	–
N/C(Cc1ccc([N+](=O)[O-])cc1)=N\OC(=O)c1ccc2ccccc2c1	11µM	–	–	–
N#CC1=C(N)N(c2ccccc2)C(=O)C1	–	–	–	–
Cc1ccc(Cn2c(C)c3cnn(CC(=O)N4CCN(c5cc(C)ccc5C)CC4)c(=O)c3c2C)cc1	16µM	·	?	–
O=C(Nc1nccs1)c1ccc(-c2ccc(F)c(Cl)c2)o1	12.6µM	–	–	–
SMILES	TDP43 rescue	aSyn rescue	FUS yeast rescue	Abeta rescue
Cc1cccc(NC(=O)CSc2nnc3scc(-c4ccccc4)n23)c1	–	·	–	–
CCOc1ccc(C(=O)O/N=C(\N)c2ccccn2)cc1OCC	32µM	–	–	–
COc1ccc(NC(=O)Oc2ccccc2)cc1Cl	17.8µM	–	–	–
O=C(Nc1ccc(Br)c(C(F)(F)F)c1)c1ccccc1	8.9µM	–	·	–
C=CCN(C)CC#Cc1ccc(F)cc1	·	·	–	·
Cc1cccc(N2CCN(C(=O)c3ccccn3)CC2C)c1 (configuration not stated)	·	–	–	–
CC(C)n1c(SCC(=O)Nc2ccc(F)cc2)nc2c(oc3ccccc32)c1=O	20µM	·	–	–
O=S(=O)(NCCc1ccccc1)c1cnc(Cl)c(Br)c1	11.2µM	–	·	–
COc1ccc(C)cc1NC(=O)N1CCN(c2cc(-c3noc(C)n3)ccc2C)CC1	?	–	?	–
COc1ccc(-c2nc3cc(C(C)C)ccc3o2)cc1NC(=O)c1ccccc1[N+](=O)[O-]	–	·	–	–
CC(C)c1ccccc1OCCNC(=O)c1cccnc1	–[0.397 µM]	–	–	–
COc1ccccc1N1CCN(C(=O)COc2cc(C)cc3oc(=O)cc(C)c23)CC1	–	–	–	–
CCCCCSc1nnc2c(n1)OC(c1ccc(C)s1)N(C(C)=O)c1ccccc1-2 (configuration not stated)	?	·	–	–
CCOc1ccc(-n2cc(-c3ccccc3)c3c(NC4CCCC4)ncnc32)cc1	?	·	–	–
COC(=O)c1cc2sccc2n1Cc1ccc(F)cc1Cl	–	·	–	–
Oc1ccccc1N1CCN(c2ncnc3scc(-c4ccc(F)cc4)c23)CC1	22µM	–	?	–
NC(=S)Nc1cccc2cc3ccccc3cc12	?	–	–	–
Cc1ccc2onc(CC(=O)Nc3cc(F)ccc3F)c2c1	10µM	·	–	–
Cc1ccnc2ccc(F)cc12	·	–	·	·
CCOC(=O)c1[nH]c(C)c(CCC(=O)Nc2cccc(SC)c2)c1C	–[9.22 µM]	·	–	–
Cc1oc(-c2ccccc2F)nc1CSCC(=O)N1CCN(c2ccccc2)CC1	32µM	·	–	–
Cc1ccccc1CNC(=O)c1ccc2ccccc2n1	16µM	–	–	–
CN(CC(=O)Nc1cccc(F)c1)C(=O)/C=C/c1cc(Br)ccc1OC(F)F	20µM	–	–	–
Cc1ccc(Sc2c(O)c3ccccc3n(C)c2=O)cc1	3.16µM	–	–	?
Cc1cccc(NC(=O)CN2C(=O)N/C(=C/c3cc(C)n(C(C)C)c3C)C2=O)c1	–	–	20µM	–
SMILES	TDP43 rescue	aSyn rescue	FUS yeast rescue	Abeta rescue
N/C(=N\OC(=O)c1ccc(Cl)c([N+](=O)[O-])c1)c1ccccc1	13µM	–	–	–
CN(C)c1ccc(/C=C/c2cccc3cc4ccccc4nc23)cc1	·	–	·	·
CCc1ccccc1NC(=O)CC(c1ccc(F)cc1)N1Cc2ccccc2C1=O (configuration not stated)	–	·	–	–
CC1(Cc2ccccc2Cl)C(=O)Nc2c(Cl)cccc21 (configuration not stated)	?	3.55µM	–	–
COc1cccc(Nc2ccc3cc(S(=O)(=O)N4CCC(C)CC4)ccc3n2)c1	12.6µM	·	–	–
CCOc1cccc(-c2cc(C(=O)N3N=C(C)CC3(O)C(F)F)c3ccccc3n2)c1 (configuration not stated)	18µM	–	–	–
CCOC(=O)Cn1nc(/C=C/c2ccc(C(C)C)cc2)ccc1=O	20µM	–	?	–
COc1ccc(Oc2c(Br)cnn(Cc3cccc4ccccc34)c2=O)cc1	·	·	–	·
COc1cc2c(NC3CCN(C)CC3)nc(N3CCCCC3)nc2cc1OCCOCCN1CCCC1	·	–	·	·
CCOC(=O)CSc1nc2sc(C)c(C)c2c(=O)n1N	–	–	·	–

Screening data: PubChem BioAssay, National Center for Advancing Translational Sciences (NCATS)
